The list is not random: actives were taken first. Their share in the collection is about 2.5%.
MEKK2 mut-MEK5: signal of MEK5 binding to mutant human MEKK2 PB1 domain | bead flow cytometry, Alexa488-MEK5 binding to MEKK2 mutant | 0.35% of 290,000 active | percent response, % at 10 µM; in the data active = percent response above about 24%, passing the limit was not always enough
MEKK2wt PB1 HTS: raises or lowers MEK5 binding to wildtype human MEKK2 PB1 domain; bead flow cytometry, Alexa488-MEK5 binding to MEKK2 WT; actives lie on both sides; 1.1% of 290,000 active; Q9Y2U5; binding response (% of control), % at 10 µM; in the data active = binding response below about 67% or above about 130%
MEKK3 PB1 HTS: MEKK3-MEK5 PB1 interaction, increase or decrease; bead-based flow cytometry, Alexa488-MEK5 binding to MEKK3; actives lie on both sides; 0 = blocked by unlabeled MEK5, 100 = vehicle; binding response (% of control), % at 10 µM; 1.4% of 290,000 active; AID 1529;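 active = binding response more than 3 SD above or below the average of its plate-row segment, actives on both sides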;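 also: Alexa488 bead fluorescence after subtracting the streptavidin-only scavenger bead signal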
GRK2 aptamer HTS: inhibitors of human GRK2 displacing RNA aptamer. P25098. bead flow cytometry, FAM-aptamer displacement from GRK2. inhibition of aptamer binding, % at 10 µM. 0.59% of 330,000 active;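 active = inhibition of aptamer binding above 40%, roughly 3 SD of noise, on plates passing a quality check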;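 also: median bead fluorescence of bound FAM aptamer so fluorescent compounds give negative values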
Numbers without * were called inactive; · = not tested or not shown; [ ] = remark or other dose.

SMILES	MEKK2 mut-MEK5	MEKK2wt PB1 HTS	MEKK3 PB1 HTS	GRK2 aptamer HTS
O=C(Nc1nccs1)c1ccc(Cl)c([N+](=O)[O-])c1	4.0	100.0	101.0	0.0
COc1ccc(OC(=O)c2c(C)nn(-c3ccccc3)c2C)cc1	5.0	101.0	107.0	4.0
Cc1ccccc1C(=O)NNC(=S)Nc1cccc(C(F)(F)F)c1	-1.0	101.0	116.0	1.0
O=C(O)c1[nH]c2ccccc2c1C(c1ccccc1)c1c(C(=O)O)[nH]c2ccccc12	0.0	96.0	93.0	51.0*
CC1CCCN(CCCNC(=O)c2cc3c(s2)-c2ccccc2OC3)C1 (stereo not drawn)	9.0	132.0	103.0	0.0
CCCCCCCC[n+]1cccc2c3ccccc3ccc21	-10.0	94.0	96.0	0.0
COc1ccc(C(=O)N/N=C2\SCC(=O)N2Cc2ccc3c(c2)OCO3)c(OC)c1	0.0	100.0	99.0	0.0
Cc1ccc(-c2nc(N)sc2CC(=O)OCC(=O)NC2CCCC(C)C2C)cc1 (stereo not drawn)	-9.0	90.0	97.0	2.0
COCCCN1C(=O)C(=O)/C(=C(/O)c2ccc(S(=O)(=O)N3CCCCC3)cc2)C1c1ccc(F)cc1 (stereo not drawn)	-15.0	90.0	85.0	0.0
COc1cccc2c(N/N=C/c3ccc(O)c(O)c3)cc(C)nc12	2.0	105.0	103.0	0.0
CCOC(=O)Cc1csc(NC(=S)NC(=O)C(C)(C)C)n1	1.0	107.0	134.0*	0.0
O=C1CC(N2CCN(c3ccccc3)CC2)C(=O)N1c1ccc2c(c1)OCCO2 (stereo not drawn)	7.0	109.0	108.0	0.0
O=C(Nc1ccc2nc(-c3ccco3)c(-c3ccco3)nc2c1)N1CCCCCC1	-5.0	80.0	89.0	52.0*
CCOC(=O)c1c(NC(=O)C(NCCN(C)C)c2ccccc2)sc2c1CCCC2 (stereo not drawn)	43.0*	171.0*	109.0	0.0
O=C(N/N=C/c1cccs1)C(=O)N1CCCC1	-2.0	100.0	100.0	2.0
COc1ccc(C(CNC(=O)c2oc3cc(C)c(Cl)cc3c2C)N2CCCCC2)cc1 (stereo not drawn)	37.0*	169.0*	108.0	0.0
Cc1ccccc1CN1CCCC(C(=O)N2CCCCC2)C1 (stereo not drawn)	5.0	107.0	107.0	1.0
COc1ccc(C)cc1NC(=O)CCS(=O)(=O)c1cc2c(cc1Cl)NC(=O)CO2	-1.0	94.0	95.0	5.0
Fc1ccc(C2=NN(c3ccccc3)C(c3ccco3)C2)cc1 (stereo not drawn)	-9.0	85.0	95.0	0.0
Cc1cc(C)c(OCC(O)CN2CCN(c3ccccn3)CC2)c(C)c1 (stereo not drawn)	3.0	-8.0*	106.0	0.0
O=C(O)C1=CC(=C(c2ccc(O)c(C(=O)O)c2)c2ccc(O)c(C(=O)O)c2)C=CC1=O	·	·	·	99.0*
CC[C@H](C)[C@@H](NC(=O)O[C@@H]1C(=O)c2cc(Br)ccc2O[C@H]1c1ccc2c(c1)OCO2)C(=O)OC	-4.0	95.0	78.0*[inhibitor]	·
CC1CCCCN1CCNC(=O)c1ccc2c(=O)n(Cc3ccc(Cl)cc3)c(=S)[nH]c2c1 (stereo not drawn)	33.0*	169.0*	107.0	0.0
CC(C(=O)Nc1nccs1)N1C(=O)c2ccccc2S1(=O)=O (stereo not drawn)	·	·	·	1.0
O=S(=O)(Nc1ncnc2sc3c(c12)CCC3)c1cc(F)ccc1F	-1.0	99.0	101.0	0.0
SMILES	MEKK2 mut-MEK5	MEKK2wt PB1 HTS	MEKK3 PB1 HTS	GRK2 aptamer HTS
Cc1ccc2[nH]c(=O)c3cc(C(=O)NCC4CCCO4)sc3c2c1 (stereo not drawn)	6.0	104.0	107.0	2.0
CC(=O)Nc1ccc(S(=O)(=O)NC2CC2)cc1	-1.0	99.0	94.0	0.0
O=C1OCC2OC(O)C(O)C(O)C2OC(=O)c2cc(O)c(O)c(O)c2-c2c(O)c(O)c3oc(=O)c4c(c(O)c(O)c5oc(=O)c2c3c54)-c2c1cc(O)c(O)c2O (stereo not drawn)	-15.0	66.0*[inhibitor]	73.0*[inhibitor]	·
Cc1cc(NC(=O)c2cccc(Br)c2)no1	·	·	·	0.0
COc1cc2ccccc2cc1C(=O)N(CCN(C)C)c1nc2c(OC)ccc(OC)c2s1	24.0*	147.0*	104.0	0.0
Cn1ncc2c(NCc3cccc(C(F)(F)F)c3)c(C(=O)O)cnc21	-1.0	107.0	112.0	55.0*
CCOC(=O)c1ccc2c(c1)C1C=CCC1C(C(=O)O)N2 (stereo not drawn)	-5.0	91.0	95.0	88.0*
CC(C)CC(=O)Nc1nc2ccc(S(C)(=O)=O)cc2s1	1.0	-11.0*	98.0	1.0
CCN(CC)CCNC(=O)c1ccc(NC(=O)Nc2cccc3ccccc23)cc1	30.0*	140.0*	101.0	0.0
COc1cc2oc3ccccc3c(=O)c2cc1OC	2.0	106.0	101.0	86.0*

Screens as filed in PubChem.
